Assay results reported in paper PMC7826789 (International Journal of Molecular Sciences, 2021).

How the values were obtained:
Conditions in all cases: Compound Concentration (nM):1000
[1] = tested on: PIK3CA(C420R)
[2] = tested on: PIK3CA(E542K)
[3] = tested on: PIK3CA(E545A)
[4] = tested on: PIK3CA(E545K)
[5] = tested on: PIK3CA(H1047L)
[6] = tested on: PIK3CA(H1047Y)
[7] = tested on: PIK3CA(I800L)
[8] = tested on: PIK3CA(M1043I)
[9] = tested on: PIK3CA(Q546K)
[10] = tested on: PIK3CA
[11] = tested on: PIK3CB
[12] = tested on: PIK3CD
[13] = tested on: PIK3CG
[14] = tested on: T1, PIK4CB
T1 construct: gene PI4KB

[15] = tested on: PIKFYVE
[16] = tested on: PIM1
[17] = tested on: PIM2
[18] = tested on: PIM3
[19] = tested on: PIP5K1A
[20] = tested on: PIP5K1C
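Note: KINOMEscan scanMAX binding as percent activity remaining versus control; lower means stronger binding.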

Structure (SMILES)	Percent Control [1]	Percent Control [2]	Percent Control [3]	Percent Control [4]	Percent Control [5]	Percent Control [6]	Percent Control [7]	Percent Control [8]	Percent Control [9]	Percent Control [10]	Percent Control [11]	Percent Control [12]	Percent Control [13]	Percent Control [14]	Percent Control [15]	Percent Control [16]	Percent Control [17]	Percent Control [18]	Percent Control [19]	Percent Control [20]
O=C1Nc2ccc(C(=O)c3ccco3)cc2C1=Cc1cc(Cl)c(O)c(Cl)c1 [GW406108X]	76%	76%	83%	72%	41%	79%	34%	93%	77%	91%	100%	79%	47%	0.8%	88%	32%	61%	9.9%	88%	43%
C[C@@H](Oc1cc(-n2cnc3ccc(OC4CCN(C)CC4)cc32)sc1C(N)=O)c1ccccc1Cl [GSK579289A]	60%	80%	67%	78%	76%	100%	78%	72%	100%	65%	20%	27%	11%	100%	15%	19%	100%	29%	21%	72%
CCc1ccc(Oc2nccc(-c3c(-c4ccc(F)cc4)ncn3C3CCNCC3)n2)cc1 [SB-242719]	81%	98%	87%	92%	63%	81%	91%	100%	90%	92%	99%	72%	95%	100%	100%	100%	100%	100%	87%	100%
Cl.O=C(O[C@H]1CN[C@H](C#Cc2cc3ncnc(Nc4ccc5c(cnn5Cc5ccccc5)c4)c3s2)C1)N1CCOCC1 [GSK200398A]	100%	100%	100%	85%	100%	100%	83%	100%	98%	100%	100%	100%	100%	100%	100%	100%	100%	100%	100%	99%
CCS(=O)(=O)c1ccc(OC)c(Nc2ncc(-c3cccc(F)c3)o2)c1 [GW621970X]	100%	100%	100%	100%	100%	97%	100%	93%	100%	100%	100%	100%	100%	100%	100%	100%	100%	100%	99%	28%
COc1ccccc1-c1cc(/C=C2\C(=O)Nc3ncc(Br)cc32)cc(Br)c1O [GW442130X]	78%	100%	76%	100%	100%	50%	100%	60%	100%	83%	80%	64%	65%	68%	30%	100%	96%	100%	86%	100%
COc1ccc(COc2ccc(Cc3cnc(N)nc3N)cc2OC)cc1 [GW632580X]	100%	96%	100%	91%	75%	100%	93%	100%	100%	76%	93%	100%	77%	100%	100%	100%	91%	100%	94%	100%
CN(C)c1cc2c(Nc3ccc4c(cnn4Cc4ccccc4)c3)ncnc2cn1 [GW282974X]	83%	90%	95%	67%	88%	70%	76%	97%	85%	89%	89%	70%	96%	100%	100%	91%	93%	90%	100%	100%
NS(=O)(=O)c1ccc(N/N=C2\C(=O)Nc3ccc(C(=O)NCc4ccncc4)cc32)cc1 [GW300657X]	90%	85%	100%	75%	89%	72%	85%	94%	83%	100%	81%	77%	100%	83%	84%	100%	100%	100%	100%	51%
Cc1cc(O)cc(C)c1/C=C/c1cncc(C(N)=O)c1 [GW435821X]	100%	100%	100%	100%	100%	100%	100%	88%	100%	96%	100%	81%	100%	100%	100%	100%	100%	100%	100%	67%
Cl.O=S1CCN(Cc2ccc(-c3ccc4ncnc(Nc5ccc(OCc6ccccc6)c(F)c5)c4c3)o2)CC1 [GW576924A]	100%	100%	100%	100%	100%	100%	100%	88%	100%	100%	96%	100%	100%	100%	86%	100%	100%	100%	100%	67%
Cl.O=C(Nc1ccc(Oc2ccc3[nH]c(NC(=O)c4ccccc4)nc3c2)cc1)Nc1cc(C(F)(F)F)ccc1F [GW709042A]	81%	100%	95%	100%	100%	80%	100%	100%	100%	100%	100%	76%	100%	100%	100%	100%	100%	100%	100%	98%
NS(=O)(=O)c1ccc(Nc2ncc(-c3ccccc3)o2)cc1 [GW572399X]	100%	100%	100%	100%	93%	100%	100%	93%	100%	100%	100%	100%	100%	71%	100%	100%	100%	100%	100%	74%
COc1cccc(-c2c[nH]c3c(N/N=C/c4ccncc4)ncnc23)c1 [GW814408X]	100%	100%	100%	100%	99%	78%	100%	99%	100%	95%	100%	92%	88%	100%	1.1%	82%	100%	75%	71%	28%
NS(=O)(=O)c1ccc(N/N=C2\C(=O)Nc3ccc(C(=O)NCCc4c[nH]cn4)cc32)cc1 [GW300660X]	100%	100%	100%	100%	98%	100%	98%	81%	100%	100%	100%	100%	95%	100%	100%	32%	100%	32%	100%	0.7%
COc1ccc2[nH]c3c4[nH]c5ccc(OC)cc5c4c4c(c3c2c1)C(=O)NC4=O [GW296115X]	90%	92%	100%	84%	74%	89%	93%	95%	91%	91%	88%	64%	87%	100%	0%	46%	0.5%	2.6%	100%	81%
COc1cc2ncnc(Nc3ccc4c(cnn4Cc4ccccc4)c3)c2cc1OC.Cl [GW282449A]	100%	100%	100%	100%	100%	100%	99%	100%	100%	100%	100%	100%	100%	100%	93%	100%	100%	100%	100%	76%
CCS(=O)(=O)c1ccc(OC)c(Nc2ncc(-c3cccc(OC)c3)o2)c1 [GW580509X]	100%	100%	100%	100%	100%	98%	100%	100%	100%	100%	100%	93%	100%	40%	91%	100%	100%	100%	100%	17%
COc1cc2ncn(-c3cc(O[C@H](C)c4ccccc4Cl)c(C(N)=O)s3)c2cc1OC [GSK237701A]	65%	44%	62%	51%	53%	56%	49%	52%	58%	54%	31%	28%	12%	67%	74%	88%	100%	66%	0%	9.9%
NS(=O)(=O)c1ccc(N/N=C2\C(=O)Nc3ccc(-c4cnco4)cc32)cc1 [GW276655]	81%	89%	98%	89%	94%	87%	91%	87%	97%	96%	98%	88%	83%	75%	100%	45%	96%	56%	26%	55%
